Results on 91 compounds are retold here after PubChem BioAssay AID588664 (The Scripps Research Institute Molecular Screening Center, 2011).

Molecules are shown by their SMILES. Out of some 360,000 compounds screened, about 1,400 (0.39%) were called active. This is one part of a sample in which actives are shown more often than they occur. Unmarked numbers belong to inactive results. Rule as the data show it: active = inhibition above about 5% (passing the limit was not always enough); inactive = the rest.

For the test, the target named is Tyrosine-protein kinase ABL1 (Homo sapiens) + Ras and Rab interactor 1 (Homo sapiens) (UniProt P00519+Q13671). The test can be described thus: disruptors of human Abl and Rin1 association – biochemical, TR-FRET, primary screen (AID 588664). The conditions noted are these: TR-FRET Rin1/Abl binding, at 7.35 µM, hits give high values.
Tyrosine-protein kinase ABL1 (Homo sapiens) + Ras and Rab interactor 1 (Homo sapiens), sequence (P00519 whole entry, looked up): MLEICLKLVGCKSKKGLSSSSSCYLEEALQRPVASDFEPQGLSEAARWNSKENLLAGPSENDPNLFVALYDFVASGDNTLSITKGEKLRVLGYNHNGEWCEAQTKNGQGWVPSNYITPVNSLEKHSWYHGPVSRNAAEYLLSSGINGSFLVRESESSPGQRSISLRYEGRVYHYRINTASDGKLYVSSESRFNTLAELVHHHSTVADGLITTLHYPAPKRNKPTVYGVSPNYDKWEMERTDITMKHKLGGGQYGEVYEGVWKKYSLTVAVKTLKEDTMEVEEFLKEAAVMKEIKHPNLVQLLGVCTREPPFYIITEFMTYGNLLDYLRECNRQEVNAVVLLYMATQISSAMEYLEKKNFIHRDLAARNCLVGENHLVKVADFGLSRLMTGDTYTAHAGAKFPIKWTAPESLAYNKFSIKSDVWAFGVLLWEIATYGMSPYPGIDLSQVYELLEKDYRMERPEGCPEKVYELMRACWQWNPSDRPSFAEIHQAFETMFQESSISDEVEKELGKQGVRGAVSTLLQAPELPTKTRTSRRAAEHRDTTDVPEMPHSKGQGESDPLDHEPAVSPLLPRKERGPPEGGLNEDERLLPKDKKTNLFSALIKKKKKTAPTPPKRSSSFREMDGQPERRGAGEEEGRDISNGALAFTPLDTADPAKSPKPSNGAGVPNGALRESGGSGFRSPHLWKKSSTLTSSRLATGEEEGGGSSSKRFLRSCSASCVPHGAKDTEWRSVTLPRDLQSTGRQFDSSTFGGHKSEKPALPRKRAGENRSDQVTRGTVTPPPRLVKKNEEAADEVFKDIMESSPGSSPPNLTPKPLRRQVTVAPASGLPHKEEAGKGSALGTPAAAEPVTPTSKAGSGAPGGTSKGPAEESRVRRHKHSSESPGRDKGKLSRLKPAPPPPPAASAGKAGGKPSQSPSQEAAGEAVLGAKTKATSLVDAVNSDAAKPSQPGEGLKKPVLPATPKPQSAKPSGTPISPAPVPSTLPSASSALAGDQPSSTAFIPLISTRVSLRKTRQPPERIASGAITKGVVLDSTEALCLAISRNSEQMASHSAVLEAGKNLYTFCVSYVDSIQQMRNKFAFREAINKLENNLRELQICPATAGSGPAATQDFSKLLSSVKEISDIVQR
Tyrosine-protein kinase ABL1 (Homo sapiens) + Ras and Rab interactor 1 (Homo sapiens), sequence (Q13671 whole entry, looked up): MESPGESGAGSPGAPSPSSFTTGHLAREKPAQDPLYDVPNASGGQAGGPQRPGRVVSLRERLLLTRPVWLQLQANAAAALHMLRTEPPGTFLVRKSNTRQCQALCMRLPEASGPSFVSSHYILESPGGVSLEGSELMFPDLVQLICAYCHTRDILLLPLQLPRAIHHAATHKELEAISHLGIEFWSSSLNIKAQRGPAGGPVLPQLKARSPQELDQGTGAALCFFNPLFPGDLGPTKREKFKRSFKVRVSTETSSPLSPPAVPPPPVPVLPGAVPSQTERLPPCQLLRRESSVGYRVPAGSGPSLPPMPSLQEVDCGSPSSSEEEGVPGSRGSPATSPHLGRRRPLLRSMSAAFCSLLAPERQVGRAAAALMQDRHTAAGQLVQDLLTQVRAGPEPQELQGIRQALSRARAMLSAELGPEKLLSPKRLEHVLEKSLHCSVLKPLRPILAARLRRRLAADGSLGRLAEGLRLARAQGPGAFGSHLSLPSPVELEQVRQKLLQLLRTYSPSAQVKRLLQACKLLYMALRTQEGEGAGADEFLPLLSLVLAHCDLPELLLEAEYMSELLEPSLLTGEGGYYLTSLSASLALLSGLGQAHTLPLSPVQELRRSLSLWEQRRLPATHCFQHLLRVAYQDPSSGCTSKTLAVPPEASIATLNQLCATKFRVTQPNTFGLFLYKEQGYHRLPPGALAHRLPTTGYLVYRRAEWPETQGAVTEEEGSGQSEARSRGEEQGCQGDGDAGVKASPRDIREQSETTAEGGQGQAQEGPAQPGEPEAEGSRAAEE
Regarding `C[C@@H]1CN([C@H](C)CO)S(=O)(=O)c2ccc(C#C[C@@H](C)O)cc2O[C@@H]1CN(C)Cc1ccc(-c2ccccc2)cc1`, the inhibition is 36.5% (active).

Regarding `CCN(CC)S(=O)(=O)c1ccc(N(C)Cc2ccc(C(F)(F)F)cc2)nc1`, the inhibition was 0.97%.

Take `COc1ccc(NC(=O)C2CCC(CNS(=O)(=O)c3csc(C(N)=O)c3)CC2)cc1OC` (stereo unspecified): the inhibition was -0.76%. With `OC[C@@H]1CN(Cc2ccc(Cl)cc2)C[C@H](n2cnc3c(NCc4ccncc4)ncnc32)O1` the figure was 7.27% (active); with `COc1cccc(COC(=O)C2CCN(S(=O)(=O)c3ccc(Cl)cc3)CC2)c1OC`, 3.29%.

As for `O=C1NC[C@@H](c2ccccc2)OC(=O)[C@H](Cc2ccc(F)cc2)CC/C=C/C[C@H]1CC(=O)N(CCO)Cc1ccccc1`, the inhibition is -0.64%. With `COc1cc2c(cc1CNC[C@H]1O[C@@H](n3cnc(C(N)=O)n3)[C@H](O)[C@@H]1O)OCO2`, the inhibition is -2.98%. Turning to `CCOC(=O)CN(C(=O)COc1nc(C)cc(C)c1C#N)c1ccc(Cl)cc1`, the inhibition was 6.34% (active). With `CCC(C)C(=O)Nc1ccccc1N1CCN(c2ccc(F)cc2)CC1` (stereo unspecified) the figure was 1.3%; with `Cc1ccccc1N1CCN(C(=O)c2cccnc2)CC1`, 1.88%; with `CC(=O)NC(c1cccs1)c1cc(Br)c2cccnc2c1O` (stereo unspecified), 14.8% (active). The value for `OCCNc1nc2ccccc2n1-c1ncnc2sc3c(c12)CCC3` was -1.62%. Take `Cc1noc(C)c1-c1nc(CSc2ccc(Cl)cc2)no1`: the inhibition was -1.19%.

In the case of `CCCn1c(N)c(C(=O)CSc2nnc(-c3cccnc3)n2-c2ccc(C)cc2C)c(=O)[nH]c1=O`, the inhibition is 12.2% (active).

In the case of `O=[N+]([O-])c1cc(C(F)(F)F)ccc1NCCc1ccncc1`, the inhibition was -3.62%. In the case of `Cc1ccccc1-c1ccc2c(c1)O[C@@H](CN(C)Cc1ccc(C(=O)O)cc1)[C@@H](C)CN([C@H](C)CO)S2(=O)=O`, the inhibition is 1.11%. Turning to `Cc1cc(-c2ccc(C)c(S(=O)(=O)NC(C)Cc3ccco3)c2)on1` (stereo unspecified), the inhibition was 4.85%. With `O=C(CSCc1ccc([N+](=O)[O-])cc1)Nc1cccc(C(=O)Nc2ccccc2C(=O)O)c1` the figure was 11.8% (active); with `C#CCN(N(C)c1ncc(C(F)(F)F)cc1Cl)S(=O)(=O)c1ccc2ccccc2c1`, 0.28%. The value for `Fc1ccc(-c2ccc(CNCc3ccccn3)o2)cc1Cl` was -2.17%; that for `Cc1nn(CC#N)c(=O)n1N(C)c1ncc(C(F)(F)F)cc1Cl` was 2.69%; that for `O=C(c1ccc(-n2cnnn2)cc1)N1CCN(C(c2ccccc2)c2ccccc2)CC1` was 1.41%. The value for `O=C(O)CC1S/C(=N\N=C/c2ccccc2O)N(c2ccc(O)cc2)C1=O` (stereo unspecified) was 1.65%. As for `CCc1ccc(C(=O)NNC(=O)C2CCN(c3ncnc4sc(C)c(C)c34)CC2)cc1`, the inhibition is -0.76%. With `CCOC(=O)CN(C(=O)COc1nc(-c2ccccc2)cc(C)c1C#N)c1ccc(F)cc1` the figure was -3.22%. With `COc1ccc(-c2cc(C(F)(F)F)n3nc(C(=O)N4CCOCC4)c(Cl)c3n2)cc1` the figure was 0.58%; with `CCCCCN(C(=O)CCC(=O)OCCOc1ccc(OC)cc1)c1c(N)n(CCCC)c(=O)[nH]c1=O`, 1.88%; with `Oc1c(CN2CCN(c3ccc(F)cc3)CC2)cc(Cl)c2cccnc12`, 5.47% (active). With `O=C(NC(=S)Nc1ccc(Br)cc1F)C1CCCCC1` the figure was 6.29%; with `COC(=O)CN1C(C)=Nc2ccc(Br)cc2C1c1ccccc1` (stereo unspecified), 0.76%; with `COc1ccc(CNC(=O)C2CCCC2)cc1`, -1.61%.

With `O=S1(=O)CC(N2CCN(c3ccccn3)CC2)CN1Cc1ccc(F)cc1` (stereo unspecified), the inhibition is 1.04%.

Consider `CCOc1ccc(S(=O)(=O)N2CCC(C(=O)OCc3ccc(OC)cc3)CC2)cc1`, for which the inhibition was 3.73%. On to `O=C(c1ccc(OC2CCN(C/C=C/c3ccc(F)cc3)CC2)cc1)N1CCCCC1`, for which the inhibition is 4.14%. With `COc1ccc(C(CNC(=O)c2cc3c(s2)CCCC3)N2CCOCC2)cc1` (stereo unspecified) the figure was -1.94%; with `O=C(C=CC(=O)Nc1ccc(F)cc1F)Nc1ccc(F)cc1F`, -1.65%; with `CCc1ccc(CNC(=O)C2CCCN(c3nc4ccccc4o3)C2)cc1` (stereo unspecified), 1.27%.

As to `CCOC(=O)N1CCC(NC(=O)CCc2ccccc2)CC1`, the inhibition was -0.75%. With `Cc1c(CC(=O)N2CCN(C(=O)C3COc4ccccc4O3)CC2)c(=O)oc2c(O)c(O)ccc12` (stereo unspecified) the figure was 9.84% (active); with `O=C(CCNC(=O)c1ccc([N+](=O)[O-])cc1)NC1CCCCC1`, -2.29%. Turning to `CCCC(=O)C1=C(N(C)c2ccccc2)CC(C)(C)C(C(=O)OC)C1=O` (stereo unspecified), the inhibition was 0.08%. The value for `C#CCOCCOCCOCCNc1nc(N2CCN(C(=O)[C@H](CCCCN)n3cc([C@@H](N)C(C)CC)nn3)CC2)nc(N2CCN(C(=O)[C@H](Cc3ccc(O)cc3)n3cc([C@@H](N)C(C)CC)nn3)CC2)n1` (stereo partly specified) was 5.61%; that for `Cc1ccc(S(=O)(=O)C2(S(=O)(=O)c3ccc(C)cc3)CCCC2)cc1` was 1.29%. For `CCCOc1ccc(C2C(C(=O)c3ccc(C)o3)=C(O)C(=O)N2CCCn2ccnc2)cc1` (stereo unspecified), the inhibition is -89.7%. The value for `C/C=C/C(=O)Nc1nnc(C(C)C)s1` was -0.75%. The value for `CCOC(=O)N1CCN(C(=O)C2CCN(S(=O)(=O)c3cc(Cl)ccc3OCC)CC2)CC1` was 3.03%. The value for `O=C(COc1ccc([N+](=O)[O-])cc1)Nc1cccc(C(=O)Nc2ccccc2C(=O)O)c1` was 2.02%; that for `CN(C)c1ccc(/C=N/NC(=O)C(O)c2ccc(Br)cc2)cc1` (stereo unspecified) was 0.79%.

Consider `COc1ccc(Cl)cc1-n1c(=S)sc2c(=O)n(-c3ccc(F)cc3)c(SCC(=O)O)nc21`, for which the inhibition was 3.75%.

In the case of `CN(Cc1c(F)cccc1Cl)C(=O)CNC(=O)c1ccc2c(c1)OCO2`, the inhibition was 34.7% (active). With `CCn1c(SCC(=O)Nc2ccc(OC)c(OC)c2)nnc1-c1c[nH]c2ccccc12` the figure was 3.38%; with `O=C(C1CCCN(S(=O)(=O)c2ccc([N+](=O)[O-])cc2)C1)N1CCCCC1` (stereo unspecified), 1.73%; with `N#C/C(=C\N1CCOCC1)S(=O)(=O)c1ccc(Cl)cc1`, 0.04%.

With `CCc1cc2c(NC(Cc3ccccc3)C(=O)O)ncnc2s1` (stereo unspecified), the inhibition is -0.92%. The value for `CCOC(=O)C1CCN(C(=O)COc2cc(C)c(Br)c(C)c2)CC1` was -1.96%. The value for `Nc1nc2cc(Cl)ccc2n1N` was -1.62%; that for `Nc1cc(=O)c2[nH]cnc2[nH]1` was 16.4% (active); that for `Cc1ccc(C)c(NC(=O)CN(C)C(=O)COc2ccc3ccccc3c2)c1` was 0.05%.

Consider `Cc1noc(C)c1COC(=O)c1cc2ccccc2cc1O`, for which the inhibition is 1.08%.

`COc1ccc(CNC(=O)c2cc(C(=O)C3CC3)c[nH]2)cc1`: the inhibition is 11.6% (active). With `Cn1nc([N+](=O)[O-])nc1Sc1ccc(C(C)(C)C)cc1` the figure was -6.46%.

With `COc1ccccc1C(=O)N1CCNC(=O)C1CC(=O)Nc1ccc(Cl)cc1` (stereo unspecified), the inhibition is 4.11%.

`CCc1ccc(CNC(=O)C2CCN(c3nnc(C)c4c(C)n(-c5ccc(C)cc5)nc34)CC2)cc1`: the inhibition is -2.17%.

Take `C[C@@H]1CN([C@@H](C)CO)S(=O)(=O)c2ccc(-c3ccc(C(=O)N(C)C)cc3)cc2O[C@@H]1CN(C)Cc1ccccc1C(=O)O`: the inhibition was -1.93%. The value for `C#CCOCCOCCOCCNc1nc(N2CCN(C(=O)[C@H](Cc3ccc(O)cc3)n3cc(C(N)CC(C)C)nn3)CC2)nc(N2CCN(C(=O)[C@H](CCC(=O)O)n3cc(C(N)[C@H](C)CC)nn3)CC2)n1` (stereo partly specified) was 2.63%; that for `O=C(CC1SCCNC1=O)Nc1ccc(Cl)cc1` (stereo unspecified) was 11.9% (active). For the compound `COc1ccc(S(=O)(=O)N2CCCCC2)cc1NC(=O)COc1ccccc1`, the inhibition was 0.41%.

As for `Cc1ccc(S(=O)(=O)CCC(=O)OCC(=O)N(C)C2CCS(=O)(=O)C2)cc1` (stereo unspecified), the inhibition is 6.74%. For `Cc1nn(C)c(Cl)c1CN1CCC(Oc2ccc(C(=O)N3CCCC3)cc2)CC1`, the inhibition was -0.88%. The value for `CCN(CC)CCCNC(=O)c1cn(C)c2ccc(S(=O)(=O)N(C)C3CCCCC3)cc2c1=O` was 2.19%; that for `CN(C)S(=O)(=O)c1ccc(N2CCCC2)c(C(=O)Nc2cccc(F)c2)c1` was 7.03%. With `C=CCn1c(SCC(=O)c2c(N)n(C)c(=O)n(C)c2=O)nc2sc(CC)cc2c1=O` the figure was -0.41%.

Regarding `C=CCn1c2ccccc2c2nnc(SC(CC)C(=O)Nc3nc(C)c(C(=O)OCC)s3)nc21` (stereo unspecified), the inhibition is 2.82%. The value for `NS(=O)(=O)c1ccc(CCNC(=O)Nc2ccc(Cl)cc2)cc1` was 7.48% (active); that for `COc1cc2c(cc1O)C(SC)=NC(C)(C)C2` was 2.88%; that for `C=CCn1cc(C(=O)NCc2ccc(Cl)cc2)c(=O)c2cc(S(=O)(=O)N(CC)CC)ccc21` was 6.23% (active). The value for `COC(=O)c1ccccc1NC(=O)CSc1ccccn1` was -0.76%. The value for `C[C@@H](NC(=O)[C@@H]1Cc2ccccc2CN1)C(=O)NC1CCCC1` was 0.01%; that for `Cc1ccc(CN2CCN(Cc3ccccc3-c3ccco3)CC2CCO)o1` (stereo unspecified) was -0.29%.

On to `CCOc1ccccc1NC(=O)COc1ccc(S(=O)(=O)N2CCCC2)cc1`, for which the inhibition is 2.38%. With `Cc1nn(-c2ncc(C(F)(F)F)cc2Cl)c(=O)n1-c1ccccc1` the figure was 7.67% (active); with `COc1ccccc1C(=O)COC(=O)CSCC(=O)Nc1cc(C)on1`, -2.09%; with `COc1ccc(-c2c(C)nn3c(N4CCC(C(=O)N5CCCCC5)CC4)cc(C)nc23)cc1OC`, -0.97%. With `CSc1ccc(/C=C/C(=O)NC23CC4CC(CC(C4)C2)C3)cc1` the figure was -0.46%; with `CCOC(=O)C(CCOc1cccc(CC)c1)C(=O)OCC`, 0.47%. Regarding `O=C(CN1CCN(c2ccc(Cl)cc2)CC1)NCc1cccs1`, the inhibition is -1.08%. Take `COC(=O)c1ccccc1OCC(=O)N1CCN(c2ccc(Cl)cc2)CC1`: the inhibition is 3.93%.

For the compound `O=C(COc1ccc(S(=O)(=O)NCCc2ccccc2)cc1)N1CCCC1`, the inhibition is 7.8% (active). The value for `O=C(c1ccc(NS(=O)(=O)c2ccc3[nH]c(=O)[nH]c3c2)cc1)N1CCCCC1` was 2.64%; that for `O=C(c1cn(-c2ccccc2)nc1-c1cc2ccccc2oc1=O)N1CCOCC1` was 8.23% (active). With `COC(=O)C1=C(N)Oc2c(oc(CO)cc2=O)C1c1c(F)cccc1Cl` (stereo unspecified) the figure was 1.15%.
